Pf growth 48h: P. falciparum growth inhibition at 48 hours (one generation); hit rate 5.9% among 310,000; Potency, µM (titrated, usually from 28.7 µM), without a hit: top-dose activity change, negative = inhibition, usual class: inhibitors; P. falciparum luciferase growth in erythrocytes, 48 h; also: % is scaled to controls: 0 for no effect and ±100 for the full control effect
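First compound was added to culture medium, then infected red cells at 0.1% parasitemia and 2% hematocrit (final). After incubation at 37 C under 5% CO2, luciferase detection reagent was dispensed and light output recorded.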
NS1 inh: influenza NS1 inhibition; Potency, µM (series often up to 46.1 µM), without a hit: top-dose activity, positive = more growth; hit rate 0.4% among 270,000; AID 2326; calls by dose curve; also: actives are rising curves; nearly all actives have a fitted effect of over 50% in size
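Read-out: OD600 growth recovery of NS1-expressing budding yeast. Cells grown overnight at 30C in -URA glucose medium, washed, resuspended and diluted 1:100 in 2% galactose assay medium, pH 6.0. Same strain lacking NS1 served as positive control.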
Pf growth 96h: P. falciparum growth inhibition at 96 hour, primary screen for plastid delayed-death inhibitors; AID 504834; Potency, µM (doses to about 28.7 µM), for inactives: at the top dose activity change, negative = inhibition, usual class: inhibitors; hit rate 6.9% among 320,000; P. falciparum luciferase reporter growth, 96 h; also: % is scaled to controls: 0 for no effect and ±100 for the full control effect
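P. falciparum expressing integrated firefly luciferase grown in erythrocytes (2% hematocrit, 0.05% parasitemia final) with compounds for 96 hours at 37 C, 5% CO2. Growth inhibition read as loss of luminescence after adding luciferase detection reagent.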
Sm TGR inh: S. mansoni TGR enzyme inhibition. purified TGR, DTNB reduction, TNB absorbance 405 nm. Q962Y6. AID 485364. hit rate 3% among 360,000. Potency, µM (doses to about 114 µM), inactives show at the top dose activity change, negative = inhibition, actives largely listed as inhibitors; also: % is scaled to controls: 0 for no effect and ±100 for the full control effect; nearly all actives have a fitted effect of over 60% in size
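First, TGR (20 nM dispensed) and NADPH were mixed with compound. Second, a 15 min room-temperature incubation followed. Third, further NADPH and then DTNB were added to start the reaction. Finally, TNB absorbance was monitored kinetically.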
AMA1-RON2 inh: inhibitors of Plasmodium falciparum AMA1-RON2 interaction | Potency, µM (series often up to 58.2 µM), for the others: top-dose activity change, negative = inhibition, most hits filed as inhibitors | hit rate 0.2% among 360,000 | AlphaScreen AMA1-biotinylated RON2 peptide binding;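 also: 0% = vehicle wells and -100% = peptide control; nearly all actives have a fitted effect of over 45% in size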
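AMA1 (3D7) with his tag at 25 nM final met compounds first, then biotinylated RON2 peptide at 25 nM; detection used donor plus acceptor beads, 10 µg/mL apiece, read by AlphaScreen after 30 min at room temperature.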
An asterisk follows results filed as active; [ ] = another dose, or the depositor's remark. Rows were chosen to be rich in hits. Some 11% of all compounds tested hit in one or more screens of this group. Unless noted, calls follow the shape of the dose curve; as a rule, active = well fitted curve in the direction sought with a large enough effect; inconclusive = small, poorly fitted or top-dose-only effect, or another doubt; inactive = no such curve, though single readings can be large; an effect the other way counts as inactive or inconclusive. Potency is read from the fitted curve at half-maximal effect.

Results for COc1ccc(NC(=O)c2c(NC(=O)CNCC(C)C)sc3c2CCC3)c(OC)c1 ?
Pf growth 48h: 9.3µM*; NS1 inh: 9%; Pf growth 96h: -4%; AMA1-RON2 inh: 57%

Results for CC[C@H](C)[C@@H](N)C(=O)NC[C@H]1O[C@@H](n2cnc3c(=O)[nH]c(N)nc32)[C@H](O)[C@@H]1O ?
AMA1-RON2 inh: 8%

How did O=C(/C=C/c1ccco1)N(Cc1ccccc1F)C1CCS(=O)(=O)C1 (centres undefined) do in these assays?
Pf growth 48h: -1%; NS1 inh: 6%; Pf growth 96h: inconclusive; Sm TGR inh: 10µM*; AMA1-RON2 inh: -6%

What do the screens show for `CN(CCCN1c2ccccc2CCc2ccccc21)CC(=O)c1ccc(Cl)cc1`?
Pf growth 48h: -99%; Pf growth 96h: 15µM*

What do the screens show for `O=C(CCCOc1ccccc1)N1CCN(c2ccc(F)cc2)CC1`?
NS1 inh: -58%; Pf growth 96h: 12µM*; Sm TGR inh: -11%; AMA1-RON2 inh: -2%

How did CCOC(=O)Cc1nnc(Nc2ccc(C)cc2)c2ccccc12 do in these assays?
Pf growth 48h: -6%; NS1 inh: 18%; Pf growth 96h: 10µM*; Sm TGR inh: 9%; AMA1-RON2 inh: -13%

Results for Cc1cc(C)c2oc(-c3ccc(C)c(NC(=O)/C=C/c4ccco4)c3)nc2c1 ?
Sm TGR inh: 13µM*

What do the screens show for `CCCCn1c(CN2CCN(C(=O)c3ccco3)CC2)nc2c1c(=O)n(C)c(=O)n2C`?
Pf growth 48h: inconclusive; NS1 inh: -40%; Pf growth 96h: 13µM*; Sm TGR inh: 3%; AMA1-RON2 inh: -4%

Results for O=C(CN1C(=O)COc2ccc(S(=O)(=O)N3CCCCCC3)cc21)NCc1ccc(F)cc1 ?
Pf growth 48h: inconclusive; NS1 inh: 1%; Pf growth 96h: inconclusive; Sm TGR inh: 1%; AMA1-RON2 inh: -1%

Results for CCC(c1ccc(O)c(O)c1)C(CC)c1ccc(O)c(O)c1 (centres undefined) ?
AMA1-RON2 inh: 25µM*

Results for O=C(NN1C(=O)C2C3C=CC(O3)C2C1=O)c1cccc(O)c1 (centres undefined) ?
Pf growth 48h: 15%; NS1 inh: -6%; Pf growth 96h: inconclusive; Sm TGR inh: 20µM*; AMA1-RON2 inh: 4%

Results for COc1ccc(CN(C)C(=O)C(Cc2ccccc2)NC(=O)c2ccccc2)c(OC)c1 (centres undefined) ?
Pf growth 48h: 10µM*; Pf growth 96h: inconclusive; Sm TGR inh: -4%; AMA1-RON2 inh: 6%

Results for COc1ccc(N(CC(=O)N/N=C/c2ccc3c(c2)OCO3)S(=O)(=O)c2ccc(NC(C)=O)cc2)cc1 ?
Pf growth 48h: 13µM*; Pf growth 96h: inconclusive; Sm TGR inh: -11%; AMA1-RON2 inh: 0%

How did Cc1ccc(C(c2nnnn2Cc2ccccc2)N2CC=C(c3ccc(F)cc3)CC2)cc1 (centres undefined) do in these assays?
Pf growth 48h: inconclusive; NS1 inh: -9%; Pf growth 96h: 35%; Sm TGR inh: 22%; AMA1-RON2 inh: -3%

Results for Cc1c(CCOC(=O)c2ccccc2)sc[n+]1Cc1ccccc1 ?
Pf growth 48h: 5.2µM*; NS1 inh: -6%; Pf growth 96h: -7%; Sm TGR inh: -24%; AMA1-RON2 inh: 6%

What do the screens show for `COC(=O)C1=C(c2ccc(F)cc2OCc2ccccc2)C[C@@H]2CC[C@H]1N2C(=O)NCc1ccccc1Cl`?
Pf growth 48h: 5.2µM*; Pf growth 96h: 4.1µM*; Sm TGR inh: 0%; AMA1-RON2 inh: 0%

What do the screens show for `CC(=O)c1ccccc1NC(=O)CSc1n[nH]c(=O)n1C1CC1`?
AMA1-RON2 inh: 6%

What do the screens show for `O=c1[nH]c(C2CCN(S(=O)(=O)c3cccc(C(F)(F)F)c3)CC2)nc2c1nnn2Cc1cccc(F)c1`?
Pf growth 48h: 7.4µM*; NS1 inh: 22%; Pf growth 96h: inconclusive; Sm TGR inh: 3%; AMA1-RON2 inh: -2%

What do the screens show for `COC(=O)[C@H]1C[C@H](OC(=O)NCc2ccccc2F)[C@@]2(O)CN(S(=O)(=O)c3ccc(C)cc3)CC2[C@H]1C(=O)OC` (some centres undefined)?
AMA1-RON2 inh: 2%

Results for O=C(/C=C/c1ccco1)N1CCN(c2ccccc2)CC1 ?
Pf growth 48h: -14%; NS1 inh: -5%; Pf growth 96h: -10%; Sm TGR inh: 11µM*; AMA1-RON2 inh: -5%

Results for COC(=O)C1=C(c2ccccc2OCc2ccccc2)C[C@@H]2CC[C@H]1N2C(=O)NCCOc1ccc(OC)cc1 ?
Pf growth 48h: 9.3µM*; Pf growth 96h: 1.3µM*; Sm TGR inh: -4%; AMA1-RON2 inh: inconclusive

Results for COc1ccc2cc(C(c3nnnn3Cc3ccc(F)cc3)N3CCCCCC3)c(=O)[nH]c2c1 (centres undefined) ?
Pf growth 48h: 12µM*; NS1 inh: -12%; Sm TGR inh: 16µM*; AMA1-RON2 inh: -6%

What do the screens show for `COc1ccc(/C=N/NC(=O)c2[nH]c3ccc(C)cc3c2-c2ccccc2)c(C(=O)O)c1OC`?
Pf growth 48h: 12%; NS1 inh: 16%; Pf growth 96h: 11%; Sm TGR inh: 0%; AMA1-RON2 inh: 0%

Results for COc1ccc(N2CCN(C(=O)c3cc4c(=O)oc5ccc(C)cc5c4s3)CC2)cc1 ?
Sm TGR inh: 14%

Results for COc1ccc(S(=O)(=O)NCC(c2ccco2)N2CCc3ccccc32)cc1 (centres undefined) ?
Pf growth 48h: 9.3µM*; Pf growth 96h: inconclusive; Sm TGR inh: 0%; AMA1-RON2 inh: -25%

How did O=C(O)c1ccc(COc2c(F)c(F)c(F)c(F)c2F)o1 do in these assays?
Pf growth 48h: 153%; NS1 inh: 4%; Pf growth 96h: 116%; Sm TGR inh: 45µM*; AMA1-RON2 inh: -2%

What do the screens show for `Cc1cc(-c2ccc(C(C)C)c(S(=O)(=O)NCc3ccco3)c2)on1`?
Pf growth 48h: -19%; NS1 inh: -18%; Pf growth 96h: inconclusive; Sm TGR inh: inconclusive; AMA1-RON2 inh: -7%

How did CCN(C(=O)COC(=O)c1cccn1C)C1CCS(=O)(=O)C1 (centres undefined) do in these assays?
Pf growth 48h: 0%; Pf growth 96h: 29%; Sm TGR inh: -4%; AMA1-RON2 inh: -4%

Results for CCOC(=O)c1cc(-c2ccco2)nc2c1c(C)nn2-c1ccccc1 ?
Pf growth 48h: 9.3µM*; NS1 inh: -4%; Pf growth 96h: 14%; Sm TGR inh: 8.9µM*; AMA1-RON2 inh: 9%

How did Nc1ccccc1-c1nc2ccccc2s1 do in these assays?
Pf growth 48h: 68%; NS1 inh: -6%; Pf growth 96h: 9.3µM*; AMA1-RON2 inh: 135%

From PubChem
